Assay outcomes as filed in PubChem BioAssay.
D1 agonist: human D1 receptor agonism | activation, % at 2 µM | HEK293 T-REx D1 cells, calcium flux, agonist mode | P21728 | 360,000 compounds, 1% hits; also: 0% is about no effect
Target sequence (P21728 whole entry, looked up): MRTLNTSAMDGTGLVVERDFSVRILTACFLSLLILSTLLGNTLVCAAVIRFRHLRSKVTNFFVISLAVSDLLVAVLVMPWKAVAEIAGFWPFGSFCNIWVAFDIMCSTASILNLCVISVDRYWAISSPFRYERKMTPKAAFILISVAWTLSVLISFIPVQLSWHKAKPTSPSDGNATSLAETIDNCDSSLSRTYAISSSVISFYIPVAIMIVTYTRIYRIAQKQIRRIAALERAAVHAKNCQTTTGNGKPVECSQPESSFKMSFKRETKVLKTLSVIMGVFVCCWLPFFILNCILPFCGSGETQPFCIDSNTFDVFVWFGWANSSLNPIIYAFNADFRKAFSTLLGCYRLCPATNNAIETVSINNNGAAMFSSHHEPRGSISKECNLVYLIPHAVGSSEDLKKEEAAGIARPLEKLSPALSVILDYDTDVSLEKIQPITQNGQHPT
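Agonism was scored from calcium flux recorded over 180 s (1 read/s) after pintool compound addition, following a 10-cycle baseline. Cells were inducible force-coupled HEK293 TREx D1, plated overnight at 30 C and loaded with no-wash calcium dye.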
D1 antagonist: antagonists of human D1 dopamine receptor | HEK293 TREx D1 cells, calcium flux, dopamine EC80; hits give low values | activity change, negative = inhibition, % at 10 µM | 360,000 compounds, 3.2% hits | P21728; in the data active = activity change below about -30%; also: % is scaled to controls: 0 for no effect and ±100 for the full control effect
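Antagonism measured as reduced calcium response to an EC80 dopamine addition following 180 s compound pre-read; cells were inducible HEK293 Trex D1 plated overnight at 30 C, read kinetically at 1 cycle/sec.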
TRHR enhancer-1: allosteric enhancers of human TRH receptor. AID 493056. 360,000 compounds, 0.66% hits. enhancement, % at 2 µM. P34981. TRHR cells, fluo-8 calcium fluorescence, EC20 TRH enhancement; in the data active = enhancement above about 30%; also: 0% is about no effect
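Enhancer read-out: after compound pinning and an initial kinetic agonist-mode read, an EC20 of TRH (10 nM final) was injected and fluo-8 calcium signal (Ex 480/Em 530) followed at 1 s/cycle for 100 cycles in TRHR-expressing cells.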
TRHR agonist-1: activates the human TRH receptor; TRHR cells, calcium flux fluo-8, FDSS agonist mode; activation, % at 2 µM; 360,000 compounds, 0.18% hits; P34981; also: 0% is about no effect
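Steps: seed TRHR cells overnight; add fluo-8 no-wash Ca dye, RT 30 min–1.5 h; record 10 s baseline; pin-transfer compounds; monitor fluorescence 1 cycle/s for the agonist window. Calcium increases flag candidate agonists.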
D1 potentiator: human D1 dopamine receptor positive modulation; HEK293 TREx D1 cells, calcium flux, dopamine EC20 potentiation; potentiation, % at 10 µM; 360,000 compounds, 0.036% hits; in the data active = potentiation above about 30%; also: 0% is about no effect
TRHR enhancer-2: human TRH receptor allosteric enhancement confirmation | shares compounds with TRHR enhancer-1 | TRH receptor cell assay, enhancer confirmation qHTS | activity change, negative = inhibition, % at 46.1 µM | 970 tested, under 10 active | AID 493076; active = well fitted curve in the direction sought with a large enough effect; inconclusive = small, poorly fitted or top-dose-only effect, or another doubt; inactive = no such curve, though single readings can be large; an effect the other way counts as inactive or inconclusive;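 also: compound effect scored on response to added TRH at EC20 of 10 nM; 0% is about no effect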
TRHR agonist-2: human TRH receptor agonism confirmation | shares compounds with TRHR enhancer-1 | TRHR-expressing cells, agonist activation read-out | Potency, µM (highest dose often 46.1 µM), for inactives: at the highest dose activation, actives largely listed as activators | 970 compounds, 8% hits | AID 493078; active = well fitted curve in the direction sought with a large enough effect; inconclusive = small, poorly fitted or top-dose-only effect, or another doubt; inactive = no such curve, though single readings can be large; an effect the other way counts as inactive or inconclusive; also: potency is read from the fitted curve at half-maximal effect; 0% is about no effect; nearly all actives have a fitted effect of over 75% in size
The depositor's hits bear a star; ? = inconclusive; · = no result given. Only some compounds are listed: those with a hit (about 4.7% of all), similar ones and a draw of the others. Rule as the data show it, unless noted: active = activation above about 30%; inactive = the rest.

SMILES	D1 agonist	D1 antagonist	TRHR enhancer-1	TRHR agonist-1	D1 potentiator	TRHR enhancer-2	TRHR agonist-2
O=C1/C(=C/c2ccc(O)cc2)SC(=S)N1CC1CCCO1 (stereo not given)	48.8*	-2.6	16.4	38.8*	-0.2	-5.7	?
CCN(CC)c1ccc(/C=N/NC(=O)c2cccc(S(=O)(=O)N3CCOCC3)c2)c(O)c1	12.1	-29.0	-1.5	39.3*	-4.3	2.6	?
CC(=O)NS(=O)(=O)c1ccc(NC(=O)c2cccc(S(=O)(=O)N3CCc4ccccc43)c2)cc1	2.7	8.6	4.5	0.0	-1.6	·	·
O=Cc1c(NCc2ccco2)nc2ccccn2c1=O	0.3	-1.5	46.1*	0.3	-2.8	-6.9	4.1%
Cc1ccccc1NC(=S)N(CCN(C)C)C(C)c1cccnc1 (stereo not given)	0.7	-5.6	43.1*	0.1	-2.1	-8.7	-0.7%
Cc1ccc(Cl)cc1NC(=O)c1sc2nc(-c3ccccc3)cn2c1C	4.1	-0.5	5.2	0.8	-7.6	·	·
N#CCn1c(CN2CCCC2)nc2ccccc2c1=O	1.3	-4.7	8.2	0.6	-4.5	·	·
CCC1=C(OC(=O)N(CC)CC)N2C(=O)OC(=NCC(=O)OC)[C@]2(C)[C@H]2C1=CC[C@H]1C(=O)N(CC)C(=O)[C@H]12	3.1	40.0	-4.0	0.2	0.8	·	·
COc1cccc(NC(=O)CN2C(=O)NC(C)(CC(C)C)C2=O)c1 (stereo not given)	1.3	1.7	52.2*	0.3	-9.5	-1.7	-0.6%
N#CC1=C(N)Oc2cc(O)ccc2C1c1cccnc1 (stereo not given)	1.8	-3.1	7.3	0.1	-6.5	·	·
Cc1ccc(OCC(O)Cn2c(=N)n(Cc3ccccc3)c3ccccc32)cc1 (stereo not given)	9.9	-5.3	7.7	0.6	-4.6	·	·
CC1(C)CN=C(N(Cc2ccccc2)C(=O)Nc2ccccc2)S1	11.3	1.7	42.0*	3.2	-2.6	3.7	?
CCN1C(=O)C(Cc2nc3ccccc3c(=O)n2-c2ccc(OC)cc2)c2ccccc21 (stereo not given)	-0.6	7.7	-2.1	1.3	-1.6	·	·
O=C(O)C=C1CCN(c2ncc(C(F)(F)F)cc2Cl)CC1	3.1	2.4	43.1*	-0.1	-2.0	-0.9	-0.6%
COc1ccccc1C(=O)NC1(C(F)(F)F)C(=O)Nc2c1c(=O)[nH]c(=O)n2-c1ccccc1 (stereo not given)	2.1	-6.6	-1.4	0.0	-3.1	·	·
C/C(=N\NC(=O)c1ccc(Cn2cc(Br)cn2)o1)c1ccc(NC(=O)c2ccoc2C)cc1	1.3	-42.8*	61.1*	-0.4	-4.3	10.4	8.3%
CC(=O)N1CC(C)Oc2ccc(S(=O)(=O)NC(CC(=O)O)c3ccccc3)cc21 (stereo not given)	4.2	-21.9	43.6*	0.5	-11.5	-6.3	-0.6%
COc1ccc(/C=C2\SC(=O)N(CCC(=O)Nc3ccccc3)C2=O)cc1OC	0.6	1.7	57.3*	0.1	-4.0	-3.5	4.3%
COc1ccc(OC)c(NC(=O)CCc2c(C)nn(-c3ccc(N4CCCC4)nn3)c2C)c1	0.2	-18.6	2.0	-0.6	-4.2	·	·
COc1ccc(C(CC(=O)Nc2ccc(C)cn2)N2Cc3ccccc3C2=O)cc1OC (stereo not given)	-1.3	2.9	-6.9	-1.0	-2.4	·	·
Cc1ccc(OCC(=O)Nc2ccc(OCc3cc(=O)n4cccc(C)c4n3)cc2)cc1C	2.4	3.8	5.8	0.0	-0.6	·	·
CC(Oc1ccc(Br)cc1)C(=O)NNC(=O)CCN1CCN(c2ccccc2)CC1 (stereo not given)	1.4	-21.3	-2.4	-0.7	-9.8	·	·
CCOc1ccc(NC(=O)c2oc3ccccc3c2NC(=O)C(C)(C)C)cc1	3.2	-2.8	-9.2	-0.6	3.0	·	·
Cc1ccc(OCC(=O)c2cc(C)n(C)c2C)c([N+](=O)[O-])n1	5.2	-3.2	44.3*	0.1	-3.0	-5.0	-0.2%
CC1=C(C(N)=O)C(c2ccc(Br)cc2)n2nc(CCCO)nc2N1 (stereo not given)	4.2	0.2	-1.1	0.9	-10.9	·	·
SMILES	D1 agonist	D1 antagonist	TRHR enhancer-1	TRHR agonist-1	D1 potentiator	TRHR enhancer-2	TRHR agonist-2
CCn1cc(C(=O)N2CCN(c3ccc([N+](=O)[O-])cc3)CC2)c(=O)c2ccc(C)nc21	2.3	8.9	46.4*	-1.3	-1.9	15.7	1.3%
CC1(C)C2CCC1(CS(=O)(=O)N1CCC(C(N)=O)CC1)C(=O)C2 (stereo not given)	3.8	12.7	1.9	0.7	-3.5	·	·
COc1ccc(N2CCN(C(=O)CN3CCSc4ccccc43)CC2)cc1	3.9	11.1	0.8	0.2	-0.9	·	·
Cc1cc2c(c(=O)n1-c1ccccc1)C1O[C@](c3ccsc3)(Cc3cc(C#N)ccc31)O2	0.4	-7.9	-1.1	0.1	3.5	·	·
Cc1ccc(-c2csc3ncnc(N4CCN(Cc5ccccc5)CC4)c23)cc1	1.8	6.0	53.9*	0.5	-4.8	-3.1	-0.7%
COC(=O)c1ccc(N2CCOCC2)c(NC(=O)c2ccc3c(c2)OCO3)c1	0.9	-12.2	1.1	-0.3	-5.3	·	·
O=C(Cc1nc2ccccc2[nH]c1=O)c1ccccc1	51.6*	-7.2	0.5	31.0*	-4.0	-3.6	?
COC(=O)Cc1c(O)ccn(CCc2ccccc2)c1=O	1.6	1.0	51.5*	1.6	15.1	1.5	5.3%
CCOc1ccccc1CN1CCN(C/C=C/c2ccc(OC)cc2)CC1CCO (stereo not given)	11.9	-26.2	-5.7	2.5	-5.7	·	·
C=CCSC1=N/C(=C\c2ccsc2)C(=O)S1	3.1	-4.1	1.2	0.2	-2.3	·	·
O=C(N/N=C/c1c(O)ccc2ccccc12)c1ccc(CO)nc1	23.0	10.5	1.2	32.5*	-2.7	4.0	?
O=C1CSc2ccc(S(=O)(=O)NCc3ccc(F)cc3)cc2N1	5.3	-1.0	3.4	0.4	-8.3	·	·
Cc1nn(C)c(Oc2cccc(Cl)c2)c1C#N	0.3	1.7	0.9	-1.3	1.3	·	·
O=C(Cn1cnc2c(nnn2Cc2ccccc2)c1=O)N1CCN(c2ccccc2)CC1	1.3	7.3	89.1*	-1.1	-1.6	-3.6	-0.3%
O=C(CNC(=O)c1ccccc1)NC1(C(=O)NC2CCCCC2)CCCCC1	3.2	8.3	53.4*	0.7	5.5	-15.6	-0.5%
Cc1cccc(-c2noc(-c3ccc(NCc4ccccc4)c([N+](=O)[O-])c3)n2)c1	2.8	-2.2	1.7	-0.5	-1.6	·	·
O=S(=O)(NCC1CCCO1)c1ccc(Cl)cc1 (stereo not given)	3.8	-3.8	45.5*	0.0	0.0	-2.2	0.9%
COc1ccc(C2CC(=O)Nc3c2c(=O)[nH]c2nc4ccccc4n32)cc1 (stereo not given)	-0.8	-13.1	20.7	-0.1	-3.3	·	·
Cc1ccc(C(=O)NCc2ccncc2)cc1S(=O)(=O)N1CCOCC1	-0.5	-17.3	43.6*	0.4	1.2	-8.5	0.5%
COC(=O)CCCNC(=O)OCc1ccc([N+](=O)[O-])cc1	2.7	13.2	67.1*	-1.0	-6.5	-3.5	1.7%
